Measured values taken from PubChem BioAssay (EPA / NIEHS).
Records with an inconclusive call do not appear. The source made the active and inactive calls. The calls were made as follows: active = hit-call score of the fitted dose curve at least 0.9, where 1 is the maximum; inconclusive = response in the unintended direction; inactive = score below 0.9.

target: Estrogen receptor (Homo sapiens) (UniProt P03372); experiment: OT_ER_ERaERa_1440: Odyssey Thera (OT) 24-hour HEK293T Protein-Complementation Assay for Estrogen Receptor-alpha/-alpha Homodimer (AID 2283349);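 also: hits raise fluorescence above DMSO for agonists and antagonists alike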
Summary of the method: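 Protein-fragment complementation between two human ERα ligand-binding domains (aa 310-547) in stably transfected HEK293T cells was monitored after 24 h treatment, using fluorescence intensity relative to vehicle controls.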

Estrogen receptor (Homo sapiens), sequence (P03372 whole entry, looked up, the tested form may be a part): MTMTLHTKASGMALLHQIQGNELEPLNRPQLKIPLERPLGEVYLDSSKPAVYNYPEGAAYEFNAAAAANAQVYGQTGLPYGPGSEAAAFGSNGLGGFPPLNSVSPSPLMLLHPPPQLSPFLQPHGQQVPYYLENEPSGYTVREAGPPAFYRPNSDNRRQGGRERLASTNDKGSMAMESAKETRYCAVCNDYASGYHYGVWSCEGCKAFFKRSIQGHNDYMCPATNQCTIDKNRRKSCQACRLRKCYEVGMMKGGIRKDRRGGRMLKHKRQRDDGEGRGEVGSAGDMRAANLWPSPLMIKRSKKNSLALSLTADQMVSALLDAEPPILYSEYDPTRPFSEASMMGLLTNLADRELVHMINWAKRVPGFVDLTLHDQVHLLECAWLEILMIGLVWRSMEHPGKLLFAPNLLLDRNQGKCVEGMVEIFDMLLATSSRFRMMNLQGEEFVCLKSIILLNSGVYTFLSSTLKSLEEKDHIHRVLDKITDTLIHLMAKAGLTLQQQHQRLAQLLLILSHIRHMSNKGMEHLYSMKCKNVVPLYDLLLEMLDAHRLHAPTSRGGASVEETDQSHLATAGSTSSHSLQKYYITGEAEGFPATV

| SMILES | outcome | AC50 |
| --- | --- | --- |
| C=CC#N | inactive |  |
| CCCCCCCCSC(=O)Oc1cc(Cl)nnc1-c1ccccc1 | inactive |  |
| Cl/C=C/Cl | inactive |  |
| Clc1nc(Cl)nc(Cl)n1 | inactive |  |
| C=C(C)C#N | inactive |  |
| O=C(NCO)NCO | inactive |  |
| CC(C#N)CCC#N (stereo not drawn) | inactive |  |
| COc1ccc(C=O)cc1OC | inactive |  |
| [O-][Cl+2]([O-])O | inactive |  |
| ClC1(Cl)C2(Cl)C3(Cl)C4(Cl)C(Cl)(Cl)C5(Cl)C3(Cl)C1(Cl)C5(Cl)C24Cl (stereo not drawn) | inactive |  |
| CC(C)c1cccc(C(C)C)c1O | inactive |  |
| COc1ccc(C=O)cc1 | inactive |  |
| Cc1ccc2ccccc2c1C | inactive |  |
| Cn1sc(Cl)cc1=O | inactive |  |
| CNC | inactive |  |
| CC(=O)c1cc(C(C)(C)C)cc2c1CCC2(C)C | inactive |  |
| COP(=O)(OC)OC | inactive |  |
| OCc1ccco1 | inactive |  |
| CC(=O)C=C(C)C |  | 26.6 µM (active) |
| O=[N+]([O-])c1ccc(O)c([N+](=O)[O-])c1 | inactive |  |
| CC1(C)Cc2cccc(O)c2O1 | inactive |  |
| CCCCOCCOC(C)=O | inactive |  |
| N#CN=C(N)N | inactive |  |
| c1cc[c]([Hg][c]2ccccc2)cc1 | inactive |  |

target: Estrogen receptor (Homo sapiens) (UniProt P03372); experiment: OT_ER_ERaERa_0480: Odyssey Thera (OT) 8-hour HEK293T Protein-Complementation Assay for Estrogen Receptor-alpha/-alpha Homodimer (AID 2283351);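 also: rise in fluorescence from reassembled reporter fragments on ERα LBD homodimer in nucleus or whole cell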
Summary of the method: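 Binding reporter in which dimerisation of ERα LBD (aa 310-547) fusions reconstitutes a fluorescent reporter in HEK293T cells. Compounds incubated 8 h; mean fluorescence intensity increase versus DMSO scored.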

| SMILES | outcome |
| --- | --- |
| C=CC#N | inactive |
| CCCCCCCCSC(=O)Oc1cc(Cl)nnc1-c1ccccc1 | inactive |
| Cl/C=C/Cl | inactive |
| Clc1nc(Cl)nc(Cl)n1 | inactive |
| C=C(C)C#N | inactive |
| O=C(NCO)NCO | inactive |
| CC(C#N)CCC#N (stereo not drawn) | inactive |
| COc1ccc(C=O)cc1OC | inactive |
| [O-][Cl+2]([O-])O | inactive |
| ClC1(Cl)C2(Cl)C3(Cl)C4(Cl)C(Cl)(Cl)C5(Cl)C3(Cl)C1(Cl)C5(Cl)C24Cl (stereo not drawn) | inactive |
| CC(C)c1cccc(C(C)C)c1O | inactive |
| COc1ccc(C=O)cc1 | inactive |
| Cc1ccc2ccccc2c1C | inactive |
| Cn1sc(Cl)cc1=O | inactive |
| CNC | inactive |
| CC(=O)c1cc(C(C)(C)C)cc2c1CCC2(C)C | inactive |
| COP(=O)(OC)OC | inactive |
| OCc1ccco1 | inactive |
| CC(=O)C=C(C)C | inactive |
| O=[N+]([O-])c1ccc(O)c([N+](=O)[O-])c1 | inactive |
| CC1(C)Cc2cccc(O)c2O1 | inactive |
| CCCCOCCOC(C)=O | inactive |
| N#CN=C(N)N | inactive |
| c1cc[c]([Hg][c]2ccccc2)cc1 | inactive |
